Screening results: PubChem BioAssay, several laboratories
Cav32 inh: Cav3.2 calcium influx blockers – cell-based, Fluo-4 calcium fluorescence, FDSS, MLSMR library, primary screen | Cav3.2-expressing cells; hits give low values | B-score at 10 µM | actives 4% (n = 100,000) | AID 449739, 2010;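 active = single-dose well whose peak fluorescence ratio is a statistical outlier from its plate by either plate-standardised score or position-corrected B-score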
PTK2B oligo ant: antagonists of Pyk2 self-association, primary screen, Q293 cells, FERM NanoBiT luminescence, HTS; hits give low values; z-score (the deposit names both 25 µM and 10 µM); Protein-tyrosine kinase 2-beta (Homo sapiens), Q14289; AID 1347419, 2020; actives 0.83% (n = 99,000);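 active = Z-score of -3 or lower, scaled per plate to the spread of control and sample wells; inactive = z-score above -3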;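 note: negative z-score means lost luminescence so less FERM oligomerization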
CYP2C19 inh: blockers of cytochrome P450 2C19 activity – biochemical, luminescence, ADME assay, primary screen; P33261; CYP2C19 Supersomes, luciferin-H EGE luminescence, 30 min; inhibition, % at 5 µM; actives 21% (n = 96,000); AID 778, 2007;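 active = CYP2C19 inhibition above a set limit at 5 µM in the primary screen, cut at about 50% in these data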;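 note: plate controls were negative control wells for no effect and 2.5 mM tranylcypromine positive control for full effect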
CYP2C9 inh: blockers of cytochrome P450 2C9 activity – biochemical, luminescence, ADME assay, primary screen; CYP2C9 Supersomes, luciferin-H conversion; inhibition, % at 5 µM; actives 20% (n = 96,000);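 active = blocking of liver enzyme CYP2C9 beyond about 50% at 5 µM, limit read from the data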
Target sequence (P11712 whole entry, looked up): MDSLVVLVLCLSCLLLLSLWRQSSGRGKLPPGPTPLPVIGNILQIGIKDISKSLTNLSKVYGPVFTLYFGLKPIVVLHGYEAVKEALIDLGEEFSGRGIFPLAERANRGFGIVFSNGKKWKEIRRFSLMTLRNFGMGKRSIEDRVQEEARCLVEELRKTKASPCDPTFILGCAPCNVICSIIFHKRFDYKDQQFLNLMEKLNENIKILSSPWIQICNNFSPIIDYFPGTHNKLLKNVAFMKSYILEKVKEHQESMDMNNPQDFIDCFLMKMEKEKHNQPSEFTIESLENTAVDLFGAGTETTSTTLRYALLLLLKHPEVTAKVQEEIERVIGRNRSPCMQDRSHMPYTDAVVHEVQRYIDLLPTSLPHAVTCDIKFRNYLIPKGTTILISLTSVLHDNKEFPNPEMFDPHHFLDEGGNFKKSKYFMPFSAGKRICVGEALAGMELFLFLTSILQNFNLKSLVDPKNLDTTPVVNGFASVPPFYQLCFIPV
CYP2C19 act: human CYP2C19 activators, primary screen, biochemical, luminescence; recombinant CYP2C19, luciferin-H EGE luminescence; hits give high values; 0 = fully inhibited enzyme, 1 = untreated enzyme; activation factor at 5 µM; 96,000 tested, under 10 active;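 active = activation factor of at least 2 at 5 µM in the primary screen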;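 note: 0 = wells with 2.5 mM tranylcypromine and 1 = vehicle-only wells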
CYP2C9 activ: human CYP2C9 activators, primary screen, biochemical, luminescence; recombinant CYP2C9, luciferin-H conversion; hits give high values; factor 1 = untreated enzyme, 0 = blocked; actives 1.4% (n = 96,000); activation factor at 5 µM;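 active = activation factor of 2 or more for CYP2C9 at a 5 µM dose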;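 note: 0 = sulfaphenazole-blocked wells and 1 = vehicle-only wells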
Starred values were filed as active, the others as inactive; . = no result given. This is a sample that favours compounds with a hit; in the whole collection about 27% have one here.

SMILES	Cav32 inh	PTK2B oligo ant	CYP2C19 inh	CYP2C9 inh	CYP2C19 act	CYP2C9 activ
COC(=O)c1ccc(NC(=O)CCNS(=O)(=O)c2cccc3nonc23)cc1	.	-0.82	72*	26	0.3	0.7
N#Cc1cccc(NC(=O)CCn2ccnc2)c1	-0.066	0.23	95*	87*	0	0.1
Cc1ccc(S(=O)(=O)Cn2nnnc2C(c2ccccn2)N2CCN(c3ccccc3)CC2)cc1 (configuration not stated)	-1.9	-2.4	72*	68*	0.3	0.3
CC1(C)CC2CC(C)(CN2C(=O)C23CCC(C)(C(=O)O2)C3(C)C)C1 (configuration not stated)	0.59	-1.4	28	18	0.7	0.8
CC(C)(CNS(=O)(=O)c1ccc(Cl)cc1)N1CCCCC1	-0.026	-0.42	64*	6	0.4	0.9
O=C(Cc1ccccc1)Nc1c2c(nn1-c1cccc(Cl)c1)CS(=O)(=O)C2	-0.97	0.09	55*	24	0.4	0.8
CC(=O)N1C(C(=O)O)CSC1c1ccc(C)cc1 (configuration not stated)	0.33	.	-25	-9	1.2	1.1
Cc1sc2ncnc(Oc3ccc(-n4ccnc4)cc3)c2c1C	-2.2	-0.2	100*	99*	0	0
CCCCCCCCN1[C@@H](CC(=O)OC)c2cc(C(F)(F)F)ccc2S1(=O)=O	-2.1	.	.	.	.	.
CCCOc1ccc(N2C(=O)CC(N(CCc3ccc(OC)c(OC)c3)C(=S)Nc3ccccc3)C2=O)cc1 (configuration not stated)	.	-0.35	.	.	.	.
O=C(Nc1ccccc1)c1ccc(N2CCN(c3ccccn3)CC2)c(S(=O)(=O)N2CCOCC2)c1	-1.6	-0.68	92*	91*	0.1	0.1
COc1ccc(CCc2nc(C)ccc2O)cc1	0.076	0.31	83*	66*	0.2	0.3
O=C(COc1ncnc2ccccc12)NCc1ccc2c(c1)OCO2	-0.79	1.2	-2	6	1	0.9
COc1ccc(S(=O)(=O)N2CCCC(C(=O)Nc3cccnc3)C2)cc1Cl (configuration not stated)	-0.13	1.2	.	.	.	.
Fc1ccc(CSc2nsc(SCc3ccc(F)cc3)n2)cc1	-2	0.66	24	15	0.8	0.8
CC(=O)CCc1ccc(OCCCCn2cncn2)cc1	0.63	0.11	47	24	0.5	0.8
Cc1cc(C(=O)COC(=O)c2ccccc2O)c(C)n1Cc1cccs1	-2.6	-0.41	57*	49	0.4	0.5
Cc1cccc(N2CCN(C(=O)c3cc4c(=O)n(C)c5ccccc5c4n3C)CC2)c1C	0.15	.	-8	-14	1.1	1.1
COc1ccc(NC(=O)Cn2c(=O)sc3ccccc32)c(OC)c1	0.67	.	90*	50	0.1	0.5
Cn1cc(SCC(=O)O)c2ccccc21	-0.24	0.93	3	3	1	1
COc1ccc(S(=O)(=O)Cc2ccc(C(=O)N3CCN(C(=O)c4ccco4)CC3)o2)cc1	0.28	.	18	80*	0.8	0.2
C#Cc1ccc([C@@H]2C=C(C(=O)NCc3nc4ccccc4[nH]3)O[C@H](OCC)[C@H]2CCCO)cc1	0.06	.	.	.	.	.
COc1ccc(-c2cc(-c3ccccc3)n3ncnc3n2)cc1	-0.37	-2.1	28	44	0.7	0.6
CCOC(=O)C1CCN(C(=O)C2CCN(S(=O)(=O)c3cc(Cl)ccc3Cl)CC2)CC1	0.76	0.63	15	-135	0.9	2.4*
C=CCn1c(-c2cccn(Cc3ccc(Cl)cc3Cl)c2=O)n[nH]c1=S	-1.6	3.2	80*	6	0.2	0.9
SMILES	Cav32 inh	PTK2B oligo ant	CYP2C19 inh	CYP2C9 inh	CYP2C19 act	CYP2C9 activ
O=C1Nc2ccccc2C12Nc1ccccc1-c1nc3ccccc3n12 (configuration not stated)	-4.8*	-2.7	.	.	.	.
CCCC(=O)Nc1ccc(N2CCN(C(=O)c3cccs3)CC2)cc1	-0.047	-0.19	28	45	0.7	0.6
CC(C)(C)n1nnnc1C(c1ccc(Cl)cc1)N(Cc1cccnc1)Cc1ccco1 (configuration not stated)	-9.5*	-0.84	.	.	.	.
O=C(CN1C(=O)C2CC=CCC2C1=O)OCCN1C(=O)c2ccccc2C1=O (configuration not stated)	1.4	0.52	12	11	0.9	0.9
O=c1cc(CSc2ccc(Cl)cc2)nc(N2CCCCC2)[nH]1	-0.46	-0.06	5	34	1	0.7
Cc1ccc(-c2nc3nc4ccccc4nc3n2Cc2ccco2)cc1	0.008	0.53	1	24	1	0.8
CCCn1c(N)c(N2CCCCC2)c(=O)n(CC(=O)Nc2ccccc2)c1=O	0.19	-0.75	37	44	0.6	0.6
CCc1cccc(OCCCCN(CC)CC)c1	0.5	0.57	8	6	0.9	0.9
CCOC(=O)Cc1csc(SCC(=O)N2CCN(c3ccc(OC)cc3)CC2)n1	1.3	1.1	16	45	0.8	0.5
Cc1cc(NC(=O)CN2C(=O)C3CC=CCC3C2=O)no1 (configuration not stated)	0.21	0.97	-9	-18	1.1	1.2
Nc1c(-c2ccccc2Cl)cnn1-c1cccc([N+](=O)[O-])c1	-2.5	-0.34	18	-55	0.8	1.6
OC(Cn1ccnc1)c1ccc(Cl)cc1Cl (configuration not stated)	0.21	0.69	99*	95*	0	0.1
CCOC(=O)C1CCCN(C(=O)c2ccccc2Oc2ccccc2)C1 (configuration not stated)	-1.3	0.85	87*	99*	0.1	0
CC1(C)CC(=O)C2=C(C1)OC(N)=C(C#N)C2Cc1ccccc1 (configuration not stated)	0.21	0.37	98*	79*	0	0.2
CCNC(=O)C1CC(=O)N(Cc2ccc3c(c2)OCO3)C(=Nc2ccc(OCC)cc2)S1 (configuration not stated)	-0.015	-1.7	-5	-13	1.1	1.1
COc1cc(S(=O)(=O)N2CCN(c3ccccc3)CC2)ccc1Cl	0.29	-2.8	29	6	0.7	0.9
O=c1[nH]cnc2nc(-c3ccccc3)c(-c3ccccc3)nc12	1.7	-0.68	.	.	.	.
Cc1ccc(CN(C(=O)C(F)(F)F)C(C(=O)NC2CCCCC2)c2ccco2)cc1 (configuration not stated)	-5.4*	0.22	.	.	.	.
CC(C)(C)n1nnnc1C(c1cccnc1)N1CCN(c2ccccc2F)CC1 (configuration not stated)	0.25	0.2	.	.	.	.
